# According to PubChem BioAssay AID1945 (The Scripps Research Institute Molecular Screening Center, 2009):
# In all, about 1,600 compounds went through this assay and about 65 (4%) were called active. A selection follows. A number with no mark means an inactive call. No stated cut-off is given here; in the data, active means inhibition above about 37%; inactive means the rest.
# Test: DNA intercalator displacement agents – biochemical, FID fluorescence, triplicate, artefact control for HCV NS3 helicase inhibitor project (AID 1945);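 further: 0% = vehicle and 100% = reference compound; higher means more displacement of ethidium bromide from the DNA hairpin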
# Conditions: DNA fluorescent intercalator displacement, at 7.9 µM, hits give high values
row,SMILES,inhibition
1,CN(C)c1ccc(N/C=C/C(=O)C(F)(F)F)cc1,17.8%
2,CC(=O)C1=C(O)C(=O)N(c2ccc(Br)cc2)C1c1ccc([N+](=O)[O-])cc1 (stereo not given),-11.1%
3,Cc1ccc(C)c(-n2c(SCC(=O)O)nc3sc4c(c3c2=O)CCCC4)c1,-27.8%
4,COc1cccc(CNC(=O)c2nnn(CC(=O)Nc3cc(Cl)ccc3C)c2N)c1,9.61%
5,CCSc1nsc(NC(=O)Nc2cccc(C(C)=O)c2)n1,8.36%
6,COc1ccc(/C=C(\NC(=O)c2ccc(OCC(C)C)cc2)C(=O)OCc2ccco2)cc1,-43.9%
7,Cc1ccc(C2=N/C(=C\c3ccc(OS(=O)(=O)c4ccc(C)cc4)cc3)C(=O)O2)cc1,-12.6%
8,O=C1NN(c2ccccc2)C(=O)/C1=C/c1ccc(-c2cccc(C(=O)O)c2)o1,-0.74%
9,Cc1cccc(NC(=O)c2sc3nc4c(c(-c5ccco5)c3c2N)CCC4)c1,-11.3%
10,O=C1C=CC(=O)N1c1ccc(N2CCCCC2)cc1,17%
11,O=C(CCl)NNc1cccc(Cl)n1,11.2%
12,CCOC(=O)C1=C(O)/C(=C/c2cc(C)n(-c3ccccc3)c2C)N=C1C,-10.6%
13,COc1ccc(/C=C/C(=O)c2cc(Br)ccc(=O)c2O)cc1,16.2%
14,Cc1nn2c(c1-c1ccccc1)N=C(c1ccco1)CC2c1ccccc1 (stereo not given),-5.96%
15,CCOc1ccc(C(C(=O)NCCOC)N(CCOC)C(=O)CCC(=O)Nc2ccccn2)cc1 (stereo not given),-24.9%
16,N#C/C=C(/c1ccc(F)cc1)N1CCOCC1,14%
17,COc1cccc(C(=O)CC(=O)C(=O)Nc2ccc([N+](=O)[O-])cc2C)c1,2.14%
18,O=C(N/N=C/c1ccc([N+](=O)[O-])o1)c1cn(-c2ccccc2)nc1-c1ccc(F)cc1,10.7%
19,O=[N+]([O-])c1cc(Cl)cc(/C=N/NC(=S)Nc2cc(S(=O)(=O)N3CCOCC3)ccc2Cl)c1O,-2.03%
20,Cc1ccc(S(=O)(=O)NCCC(c2ccccc2)c2ccccc2)cc1C(=O)O,-24.5%
21,CS(=O)(=O)c1ccc2c(c1)SC1=NC(=O)/C(=C/c3ccco3)C(=N)N12,-2.29%
22,Cc1ccc(C2Nc3cccc4cccc(c34)N2)cc1,17.1%
23,CS/C(=C\C(=O)c1ccco1)Nc1ccccc1Cl,-4.94%
24,COCCNC(=O)Nc1ccc2nc(-c3ccco3)c(-c3ccco3)nc2c1,18.2%
25,Cc1cc(N2C(=O)C(O)=C(C(=O)c3ccc(C)o3)C2c2ccc(OCc3ccccc3)cc2)no1 (stereo not given),-15.8%

row,SMILES,inhibition
1,Cc1ccc(C(CC(=O)O)Nc2nc(N3CCCCC3)nc(N3CCCCC3)n2)cc1 (stereo not given),-62.5%
2,CC(Oc1ccccc1)C(=O)Nc1oc(-c2ccco2)c(-c2ccco2)c1C#N (stereo not given),13.9%
3,Cc1cc(O)c(C(=O)/C=C/c2c(F)c(F)c(F)c(F)c2F)c(=O)o1,3.73%
4,CCC1C/C(=C/c2cccs2)C(=O)/C(=C/c2cccs2)C1 (stereo not given),-0.49%
5,Cc1ccc(OCC(=O)c2cc(C)n(Cc3ccco3)c2C)c([N+](=O)[O-])n1,-9.01%
6,COc1ccc(OCC(=O)Nc2nnc(-c3ccco3)s2)cc1,-1.45%
7,COc1cc(/C=C2/C(=O)NN(c3cccc(Cl)c3)C2=O)cc(Br)c1O,8.6%
8,Cc1occc1C(=O)N/N=C/c1ccc(-c2cccc([N+](=O)[O-])c2)o1,1.25%
9,Cc1ccc(C(=O)O)cc1-c1ccc(/C=C2\SC(=O)N(CC(=O)Nc3ccc4c(c3)OCO4)C2=O)o1,1%
10,O=C(c1cccc(-n2cccc2)c1)N1CCN(S(=O)(=O)c2ccc(F)cc2)CC1,-4.45%
11,CSc1c(SCc2ccccc2)cnn(Cc2ccccc2)c1=O,-16.1%
12,COc1cc(C2C(C(=O)c3ccco3)=C(O)C(=O)N2c2cc(C)on2)ccc1OCc1ccccc1 (stereo not given),-1.69%
13,CCN(CC)CCOc1ccc2c(c1)C(=NNC(=O)c1ccccn1)c1cc(OCCN(CC)CC)ccc1-2,94.3% (active)
14,Cc1ccc(S(=O)(=O)N/N=C\c2cc3c(cc2[N+](=O)[O-])OCO3)cc1,14.6%
15,Fc1ccc(-c2ccc(-c3nn4c(-c5ccco5)nnc4s3)o2)cc1,-13.2%
16,NS(=O)(=O)c1ccc(-c2ccc(/C=C3\SC(=O)NC3=O)o2)cc1,1.16%
17,COc1ccc(NC(=O)CSc2ccc(-c3ccco3)nn2)c(OC)c1,0.58%
18,c1ccc(CSc2nnc(-c3ccco3)c(-c3ccco3)n2)cc1,32.8%
19,COc1ccccc1C1/C(=C(/O)c2ccc(OC(C)C)cc2)C(=O)C(=O)N1c1cc(C)on1 (stereo not given),-26.4%
20,O=C(N/N=C/c1ccco1)c1csc2c1CCCC2,-7.05%
21,CC1=NN(c2ccc(Cl)c(C(=O)O)c2)C(=O)/C1=C/c1ccc(-c2ccccc2[N+](=O)[O-])o1,15.8%
22,Cc1cc(C)c2nc(-c3ccco3)cc(C(=O)O)c2c1,-5.42%
23,CCOC(=O)c1c(-c2ccccc2)oc2cc(Br)c(O)c(C=O)c12,85% (active)
24,CNS(=O)(=O)c1cccc(C(=O)NC2CCCc3ccccc32)c1 (stereo not given),-7.17%
25,COC(=O)COc1ccc2c(c1C)O/C(=C\c1ccco1)C2=O,-11.8%

row,SMILES,inhibition
1,COc1ccc(C)cc1-n1nnnc1SCC(=O)c1cc(C)n(Cc2ccco2)c1C,-39%
2,CC(C)c1ccc(C2C(C(=O)c3ccco3)=C(O)C(=O)N2CC2CCCO2)cc1 (stereo not given),-21.9%
3,O=C(CCCN1C(=O)/C(=C\c2ccco2)SC1=S)Nc1cccc2ccccc12,6.79%
4,S=C(NCCc1ccccc1)N1CCCCC1,-0.28%
5,CCOC(=O)c1nnn(-c2nc(OC)nc(N(C)C)n2)c1-c1ccccc1,-39.7%
6,Clc1ccccc1CSc1nnc(-c2ccco2)c(-c2ccco2)n1,72.2% (active)
7,CCOc1ccc(C2C3=C(CCCC3=O)N(CC(=O)O)C3=C2C(=O)CCC3)cc1,7.44%
8,COc1cc(C2CC(=O)N3CN(Cc4ccccc4)CSC3=C2C#N)ccc1OCc1ccccc1 (stereo not given),-15.9%
9,COc1ccc(/C=C2\SC(=S)N(CCC(=O)Nc3cccc(C(=O)O)c3)C2=O)cc1OC,15.4%
10,Nc1ccc2nc3c(=O)[nH]c(=S)[nH]c3nc2c1,-8.12%
11,Brc1ccccc1C1Nc2cccc3cccc(c23)N1,12.8%
12,Cc1ccc(/C=C/C(=O)Nc2ccc([N+](=O)[O-])c(NC(=O)/C=C/c3ccc(C)o3)c2)o1,33.4%
13,O=c1nc2s/c(=C\c3ccco3)c(=O)n2nc1Cc1ccccc1,7.7%
14,CC(=O)Nc1ccc(Nc2c3ccccc3nc3ccccc23)cc1,79.8% (active)
15,O=c1[nH]c(/C=C\c2cccc(C(F)(F)F)c2)nc(O)c1[N+](=O)[O-],-2.48%
16,CCOC(=O)c1ccccc1N1C(=O)C2Sc3[nH]c(=O)sc3C(/C=C/c3ccccc3)C2C1=O (stereo not given),-46.6%
17,O=c1c2c(-c3ccccc3)ccnc2[nH]n1-c1ccccc1,1.8%
18,COc1ccccc1N1CCN(C(=O)CCS(=O)(=O)c2ccc3c(c2)NC(=O)C(C)S3)CC1 (stereo not given),-36.4%
19,CC(=O)Oc1cccc(N2C(=O)CC(Nc3ccc(N4CCOCC4)cc3)C2=O)c1 (stereo not given),-9.25%
20,Cc1ccccc1Nc1nnc(SCC(=O)c2cc3ccccc3o2)s1,-3.69%
21,Cc1ccc(SC(CC(=O)c2ccc(C(C)(C)C)cc2)C(=O)O)cc1 (stereo not given),-10.2%
22,Cc1[nH]n(C(N)=S)c(=O)c1N=Nc1ccc(Cl)cc1Cl,-8.84%
23,O=C1N/C(=C/c2cccn2-c2ccccc2)C(=O)N1c1cccc(Cl)c1,12.2%
24,CC(C)c1ccc(Nc2nnc(SCC(=O)c3nnc(-c4ccccc4)o3)s2)cc1,8.51%
25,Cc1ccc(-c2nn(-c3ccccc3)cc2/C=C2\SC(=S)N(CCCCCC(=O)O)C2=O)o1,9.08%
